The text below walks through data of PubChem BioAssay (NCATS).

Records with an inconclusive call do not appear. The source made the active and inactive calls. Calls follow the shape of the dose curve; as a rule, active = well fitted inhibition curve with a large enough effect; inconclusive = small, poorly fitted or top-dose-only effect; inactive = flat fitted curve, though single readings scatter.

Holding throughout (experiment): qHTS profiling for inhibitors of Plasmodium falciparum proliferation (AID 504749); also: nearly all actives have a fitted effect of over 60% in size
What all share (conditions): P. falciparum in erythrocytes, SYBR Green DNA, 72 h; series mostly up to 28.7 µM
(Quantitative high-throughput screening tests each substance at several concentrations.)

Experiment [1] deals with CP305. The procedure, abridged:
(§1)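 Three-day growth assay of blood-stage parasites in erythrocytes (0.3% parasitemia, 2.5% hematocrit) at 37 C, 5% CO2, quantified by SYBR Green DNA staining after overnight detergent lysis.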

In experiment [2] the test system is CP315. The procedure, abridged:
as §1

Experiment [3] relates to CP325. The method, boiled down: as §1
Experiment [4] has as its system CP329. The method, boiled down: as §1
Experiment [5] relates to DFO2036. The method, boiled down:
as §1

Experiment [6] relates to DIV14. The method, boiled down:
as §1

The test system of experiment [7] is DIV17. The method, boiled down:
as §1

Experiment [8] relates to DIV30. The procedure, abridged: as §1
The subject of experiment [9] is Dd2. The procedure, abridged:
as §1

Experiment [10] relates to ECU. The method, boiled down: as §1
Experiment [11] has as its system FAB9. The procedure, abridged:
as §1

Experiment [12] relates to GB4. The procedure, abridged: as §1
The subject of experiment [13] is HB3. The method, boiled down: as §1
Experiment [14] relates to ICS. The procedure, abridged: as §1
For experiment [15], the system named is JCK. The method, boiled down: as §1
Experiment [16] concerns N140. The procedure, abridged:
as §1

Experiment [17] concerns P93_24. The procedure, abridged:
as §1

Experiment [18] concerns P94_40. The method, boiled down:
as §1

Experiment [19] deals with PAD. The method, boiled down:
as §1

Experiment [20] has as its system CP335. The procedure, abridged: as §1
Potency is read from the fitted curve at half-maximal effect.

Turning to `NCC[C@H](O)C(=O)N[C@@H]1C[C@H](N)[C@@H](O[C@H]2O[C@H](CN)[C@@H](O)[C@H](O)[C@H]2O)[C@H](O)[C@H]1O[C@H]1O[C@H](CO)[C@@H](O)[C@H](N)[C@H]1O`, the Potency entry in experiment [1], in experiment [2], in [3], in experiment [4], in [5] and in [6] was “inactive” throughout. The Potency entry in [7], in experiment [8], in [9], in [10], in experiment [11] and in [12] was “inactive” each time. The Potency result in [13], in [14], in experiment [15], in experiment [16], in experiment [17] and in experiment [18] was “inactive” each time. Further, the Potency result in experiment [19] is “inactive”.
Consider `CN1CCCC(CN2c3ccccc3Sc3ccccc32)C1` (stereo unspecified), for which the Potency result in experiment [1], in experiment [2], in [3], in experiment [4], in [11] and in [13] was “inactive” each time. For the same compound, in experiment [15], the Potency result was “inactive”. Further, the Potency in experiment [6] is 8.49 µM (active); in experiment [7], 8.49 µM (active); in experiment [9] it was 4.47 µM (active); in [14], 12.6 µM (active); in experiment [16] it was 8.91 µM (active).
Turning to `N=C(N)c1ccc(/C=C/c2ccc(C(=N)N)cc2O)cc1`, the Potency in experiment [1] was 6.01 µM (active); in experiment [2], 6.01 µM (active); in experiment [3] it was 3.38 µM (active); in experiment [4] it was 2.13 µM (active); in [5] it was 1.12 µM (active); in [6] it was 6.75 µM (active). The Potency was 6.01 µM (active) in experiment [7]; 2.13 µM (active) in [8]; 0.112 µM (active) in [9]; 10 µM (active) in [10]; 1.26 µM (active) in [11]; 536 nM (active) in [12]. Further, the Potency in [13] was 11.2 µM (active); in experiment [14], 1.26 µM (active); in experiment [16], 17.8 µM (active); in experiment [18], 8.91 µM (active). Besides, the Potency result in [15] was “inactive”.
In the case of `O=P(O)(O)OP(=O)(O)O`, the Potency entry in experiment [1], in [2], in [3], in [4], in experiment [20] and in [5] was “inactive” throughout. For the same compound, the Potency result in experiment [9], in experiment [10], in experiment [11], in experiment [13] and in experiment [17] was “inactive” each time. Also, the Potency in experiment [16] was 8.91 µM (active).
On to `C[C@]12CCC(=O)C[C@@H]1CC[C@@H]1[C@@H]2CC[C@]2(C)C=CC[C@@H]12`, for which the Potency entry in [1], in experiment [2], in experiment [3], in experiment [4], in experiment [5] and in experiment [6] was “inactive” each time. The Potency entry in [7], in experiment [8], in [9], in experiment [10], in experiment [11] and in [12] was “inactive” in each case. Also, the Potency result in experiment [15], in experiment [17], in experiment [18] and in [19] was “inactive” in each case.
As for `CCCc1nc(C(C)(C)O)c(C(=O)OCc2oc(=O)oc2C)n1Cc1ccc(-c2ccccc2-c2nn[nH]n2)cc1`, the Potency entry in experiment [1], in [2], in [3], in [4], in experiment [5] and in experiment [6] was “inactive” in each case. The Potency result in experiment [8], in experiment [9], in [10], in [11], in experiment [12] and in experiment [13] was “inactive” each time. In addition, the Potency entry in [15], in experiment [16], in experiment [17], in [18] and in [19] was “inactive” throughout.
`CN1CCc2c(c3ccccc3n2Cc2ccccc2)C1`: the Potency entry in [1], in experiment [2], in experiment [4], in experiment [5], in experiment [8] and in experiment [10] was “inactive” throughout. Further, the Potency entry in experiment [11], in experiment [13], in experiment [14], in [15], in experiment [16] and in experiment [17] was “inactive” throughout. Further, the Potency result in experiment [19] is “inactive”.
Regarding `O=C1[O][Bi][O]c2ccccc21`, the Potency entry in experiment [1], in [2], in experiment [3], in [4], in experiment [5] and in experiment [6] was “inactive” in each case. In addition, the Potency result in [7], in experiment [8], in experiment [9], in experiment [10], in experiment [11] and in experiment [12] was “inactive” throughout. For the same compound, the Potency entry in experiment [13], in experiment [14], in experiment [15], in experiment [16], in [17] and in [18] was “inactive” throughout. Besides, in experiment [19], the Potency entry is “inactive”.
As for `CCC(O)c1ccccc1` (stereo unspecified), the Potency entry in experiment [1], in experiment [2], in experiment [3], in experiment [4], in experiment [5] and in experiment [6] was “inactive” in each case. For the same compound, the Potency result in experiment [7], in [8], in [9], in experiment [10], in [11] and in experiment [12] was “inactive” in each case. For the same compound, the Potency result in experiment [13], in [14], in experiment [15], in experiment [16], in experiment [17] and in experiment [18] was “inactive” in each case. The Potency entry in [19] was “inactive”.
On to `Oc1ccc(Cl)c2c1CCC2`, for which the Potency result in experiment [1], in experiment [2], in [3], in experiment [4], in [5] and in [6] was “inactive” each time. The Potency result in experiment [8], in experiment [9], in experiment [10], in [11], in experiment [12] and in experiment [13] was “inactive” in each case. Moreover, the Potency result in experiment [15], in experiment [16], in [17], in experiment [18] and in experiment [19] was “inactive” throughout.
In the case of `COc1ccc2c(=O)c(C)c(-c3ccccc3)oc2c1CN(C)C`, the Potency result in [1], in [2], in experiment [3], in experiment [8], in [10] and in [11] was “inactive” each time. In addition, the Potency result in experiment [12], in experiment [13], in experiment [15] and in experiment [19] was “inactive” each time.
For the compound `CCOC(=O)C1=C(COCCN)NC(C)=C(C(=O)OC)C1c1ccccc1Cl` (stereo unspecified), the Potency result in [1], in experiment [2], in experiment [3], in experiment [4], in experiment [5] and in experiment [8] was “inactive” throughout. Besides, the Potency result in [11], in experiment [13], in [15] and in [19] was “inactive” throughout. Besides, the Potency in experiment [6] is 12 µM (active).
For the compound `Cc1ccc(S(=O)(=O)O)cc1C`, the Potency entry in experiment [1], in [2], in [3], in experiment [4], in [5] and in [6] was “inactive” in each case. Also, the Potency entry in experiment [7], in experiment [8], in [9], in experiment [10], in [11] and in [12] was “inactive” throughout. In addition, the Potency entry in experiment [13], in experiment [14], in experiment [15], in [16], in [17] and in experiment [18] was “inactive” throughout. Also, in experiment [19], the Potency entry was “inactive”.
